# Assay outcomes from PubChem BioAssay.
# DT40 TDP1 CPT: DT40-hTDP1 cell growth loss with CPT; Potency, µM (doses to about 46.2 µM), actives largely listed as inhibitors; chicken DT40 Tdp1-/-;hTDP1 cells + 20 nM CPT, ATP luminescence, 48 h; 12% of 420,000 active; AID 686979; further: nearly all actives have a fitted effect of over 55% in size
#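 Cell growth measured by CellTiter-Glo luminescence after a minimum 48 h, 37 C compound exposure with 20 nM CPT in Tdp1-knockout DT40 cells stably expressing hTDP1, seeded 400/well; qHTS titration format.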
# HT1080 IDH1KD tx: toxicity to HT-1080 IDH1 knockdown cells (counter line); 2% of 360,000 active; Potency, µM (highest dose often 46.1 µM), usual class: cytotoxic; HT-1080 IDH1 knockdown viability, ATP luminescence, 48 h
#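 HT-1080-IDH1KD cells (IDH1 knocked down), 750/well in RPMI with 5% FBS, treated with compound 48 h at 37 degrees C. Viability by CellTiter-Glo luminescence, normalised to DMSO and no-cell wells; concentration-response curves classed.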
# DT40 TDP1 no CPT: qHTS for Inhibitors of human tyrosyl-DNA phosphodiesterase 1 (TDP1): qHTS in cells in absence of CPT | DT40 Tdp1-/- hTDP1 cells, no CPT, ATP luminescence, 48 h | Potency, µM (highest dose often 46.2 µM), actives largely listed as inhibitors | 15% of 420,000 active | AID 686978, 2013; further: nearly all actives have a fitted effect of over 55% in size
#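 Readout: luminescence from CellTiter-Glo after 30 min in the dark at RT. Cells: DT40 Tdp1-/- with stable hTDP1, 400/well. Exposure: compounds alone, ≥48 hr, 37 °C.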
# uPA surface inh: inhibitors of cell surface uPA generation. 0.31% of 330,000 active. Potency, µM (doses to about 38.3 µM), usual class: inhibitors. AID 540303. cell surface uPA generation assay, qHTS; active means well fitted inhibition curve with a large enough effect; inconclusive means small, poorly fitted or top-dose-only effect; inactive means no such curve, though single readings can be large or run the other way; tested in mouse RAW 264.7 cells; further: nearly all actives have a fitted effect of over 55% in size
# IL1B secr inh: inflammasome signaling inhibition, IL-1 beta readout | THP-1 LPS/ATP IL-1B secretion, AlphaLISA, 16 h; active compounds read low | AID 743279 | activity change, % at 57.5 µM | 4.7% of 360,000 active; in the data active means activity change below about -50%; inconclusive means mostly about -30% to -49%
#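 Secreted IL-1B measured by AlphaLISA bead assay after 16 h compound exposure of THP-1 cells; compounds (final up to 57.5 uM) added 1 h before LPS (250 ng/mL) and ATP (1.25 mM) stimulation; lower signal means less secretion.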
# HT1080NT lethal: kills 2HG-producing HT-1080-NT fibrosarcoma cells. HT-1080-NT fibrosarcoma viability, CellTiter-Glo ATP luminescence, 48 h. Potency, µM (series often up to 46.1 µM), hits mostly cytotoxic. 1.6% of 360,000 active;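 further: NT is the 2HG producing partner of a matched IDH1 knockdown line; nearly all actives have a fitted effect of over 55% in size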
#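 Compounds were tested in concentration-response format on HT-1080-NT cells for 48 hours at 37 degrees C. Cell viability came from CellTiter-Glo luminescence; curves were classified by r2, response magnitude and activity.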
# Hits are given with their value; – = inactive; ? = inconclusive; · = no result shown; [ ] = another dose, or the depositor's remark. The list is not random: actives were taken first. Their share in the collection is about 19%. Unless noted, the call rests on the fitted dose curve; in most records, active means well fitted curve in the direction sought with a large enough effect; inconclusive means small, poorly fitted or top-dose-only effect, or another doubt; inactive means no such curve, though single readings can be large; an effect the other way counts as inactive or inconclusive.
SMILES,DT40 TDP1 CPT,HT1080 IDH1KD tx,DT40 TDP1 no CPT,uPA surface inh,IL1B secr inh,HT1080NT lethal
COc1ccc(C=NNC(=O)c2cc(C)oc2C)cc1O,?,?,16µM,–,–,?
Cc1ccc(F)cc1-c1cc(C(=O)NCc2cc(C(F)(F)F)cc(C(F)(F)F)c2)[nH]n1,29.1µM,?,?,·,–,?
Cc1cc(N2C(=O)C3C4CCC(C4)C3C2=O)no1 (configuration not stated),–,–,–,–,–,–
CCOc1cc(-n2cnnn2)c(OCC)cc1NC(=O)c1cnccn1,–,–,–,–,–,–
CCN(CC)c1ccc(C(=O)NCc2nc3cccnc3n2Cc2ccc(C)cc2)cc1,18.4µM,·,14.6µM,·,·,·
Cc1cc(C(=O)N/N=C/c2ccc(N(C)C)cc2)c2ccccc2n1,2.91µM,3.26µM,4.11µM,–,–,3.66µM
COc1ccc(C(=O)C(=O)N2CCC(c3ccccc3)CC2)cn1,?,–,?,·,–,–
O=C(Nc1ccc2c(c1)OCO2)c1cc(-c2ccc(O)cc2)on1,–,2.1µM,–,–,–,2.1µM
COc1ccc(CNC(=O)CCc2nnc3n(CC(C)C)c(=O)c4ccccc4n23)cc1,–,·,–,·,·,·
O=C(NNC(=O)c1ccccc1O)c1ccc(Br)cc1,?,?,?,–,–,–
CCC1CCCCN1C(=O)CSc1nc2ccsc2c(=O)n1Cc1ccccc1 (configuration not stated),20.6µM,–,9.2µM,–,–,–
CCOC(=O)/C=C1\SCC(=O)N1CC(=O)Nc1cccc(F)c1,–,–,–,·,–,–
COc1cc(C(=O)NCC(c2ccco2)N2CCCC2)ccc1OCc1ccc(Cl)cc1Cl (configuration not stated),?,?,23µM,?,?,?
BrC(/C=N/Nc1nc(N2CCOCC2)nc(N2CCOCC2)n1)=C/c1ccccc1,16µM,–,21µM,–,?,–
OC(c1cccc(Cl)c1)c1nc(/C=C/c2ccc(C(F)(F)F)cc2)cs1 (configuration not stated),23µM,?,?,·,–,?
COc1ccc(-c2coc3ccc(OC4OC(COC(C)=O)C(OC(C)=O)C(OC(C)=O)C4OC(C)=O)c(OC(C)=O)c3c2=O)cc1 (configuration not stated),?,·,8.41µM,·,·,·
c1ccc(CNc2cncnc2)cc1,–,–,–,–,–,–
COc1ccc(CCC(=O)Nc2c(-c3ccc(N(C)C)cc3)[nH][nH]c2=O)cc1,?,–,–,·,–,–
COc1ccc(-c2ccc3c(c2)C2CC3CCN2C(=O)OCc2ccccc2)cc1 (configuration not stated),16µM,–,?,–,–,–
CC(=O)Nc1ccc(-c2csc(NNC(=O)c3ccccc3)n2)cc1,11.6µM,–,1.3µM,–,?,–
CC(C)OCCCNC(=O)NC(=O)c1ccc(Cl)cc1,?,–,25.9µM,–,–,–
Cc1ccc(S(=O)(=O)c2nc(-c3cccc(C)c3)oc2N2CCN(c3ccccc3)CC2)cc1,?,·,1.5µM,·,·,·
CS(=O)(=O)N1CCN(c2nnc(-c3ccccc3)c3ccccc23)CC1,–,–,–,–,-61,–
CC(OC(=O)CCc1c[nH]c2ccccc12)C(=O)c1ccccc1 (configuration not stated),–,–,–,–,–,–
COc1cccc(C(=O)NNc2c3ccccc3nc3ccccc23)c1,?,–,11.6µM,–,–,–
SMILES,DT40 TDP1 CPT,HT1080 IDH1KD tx,DT40 TDP1 no CPT,uPA surface inh,IL1B secr inh,HT1080NT lethal
CC1(C(=O)Nc2ccc3nc[nH]c3c2)CCN1C(=O)C1(c2ccccc2)CC1 (configuration not stated),?,–,–,·,–,–
O=C1NC[C@H](CCCCN2C[C@H](Cc3ccccc3)N(CCc3ccccc3)C(=O)C2=O)N(CCC2CCCCC2)C1=O,?,–,?,·,?,–
COc1cc(CN2CCN(Cc3ccc(SC)cc3)CC2)cc(OC)c1O,–,–,–,–,–,–
COc1ccc2[nH]cc(CCNS(=O)(=O)c3ccccc3)c2c1,–,–,?,–,–,–
O=S(=O)(C/C(=C/CO)S(=O)(=O)c1ccccc1)c1ccccc1,0.82µM,2µM,2.3µM,·,-106,7.1µM
NC(=O)c1c(/N=C/c2cccs2)sc2c1CCCC2,3.7µM,–,3.7µM,–,–,–
CC1CCN(c2ccccc2NC(=O)c2ccc(Br)o2)CC1,16µM,?,?,?,–,–
O=C(COc1ccc(Cl)cc1)Nc1cnn(Cc2c(Cl)cccc2Cl)c1,–,–,–,–,–,–
CSCCOC(=O)C1=C(C)NC(=O)NC1c1ccc2c(c1)OCO2 (configuration not stated),–,–,–,–,–,–
CCN(c1cc(C)cc(C)c1)S(=O)(=O)c1nnc(NC(=O)c2cccc(F)c2)s1,11.6µM,·,13µM,·,·,·
COc1ccccc1-c1cc2c(c3c1ccn3C)C1CCC2C1 (configuration not stated),?,–,?,·,–,–
CCCNC(=O)C1(C)CCCN(Cc2ccc(C(=O)OCC)o2)C1 (configuration not stated),?,–,?,·,–,–
CCN1C(=O)c2ccccc2Sc2ccc(NC(=O)c3ccc(C#N)cc3)cc21,20.6µM,·,16.4µM,·,·,·
Cc1ccc(NC(=O)N(CCCN2CCOCC2)Cc2cc3cc4c(cc3[nH]c2=O)OCO4)cc1,21µM,–,?,–,–,–
NS(=O)(=O)c1ccc(NC(=O)CSc2n[nH]c(=O)n2C2CC2)cc1,–,–,–,–,–,–
O=C(Nc1ccccc1)c1nc[nH]c1C(=O)NCCNC(=O)c1[nH]cnc1C(=O)Nc1ccccc1,13µM,–,18.4µM,–,–,?
Cc1c(C(=O)NCc2cccc(Cl)c2)sc(=O)n1Cc1ccc(F)cc1,?,–,?,·,-58,–
O=C(c1cc(Cl)cc(Cl)c1)N1CCC2CC1c1cc(N3CCCCC3)ccc12 (configuration not stated),?,–,21µM,·,–,–
Cc1c(C(=O)NCc2ccc3c(c2)OCCO3)sc(=O)n1Cc1ccc(C(=O)N(C)C)cc1,?,–,?,·,–,–
